# Rows were chosen to be rich in hits. Some 0.91% of all compounds tested hit in one or more screens of this group.
# TexasRed fluor: Total Fluorescence Counterscreen for Inhibitors of the Interaction of Thyroid Hormone Receptor and Steroid Receptor Coregulator 2 | TRb/SRC2 Texas Red total fluorescence interference | Potency, µM (series often up to 106 µM), inactives show at the highest dose fluorescence change, negative = quenching | actives 0.29% (n = 280,000) | AID 1479, 2009; active means well fitted curve in either direction with a large enough effect; inconclusive means small, poorly fitted or top-dose-only effect
#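 Human TRβ ligand-binding domain (0.6 uM) and Texas Red SRC2 peptide (20 nM) in Tris buffer with 1 uM T3 and 5% DMSO were incubated with pinned compound for 5 hr at ambient temperature. Total fluorescence was computed as S + 2P (555/632 nm).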
# BLM inh: qHTS Assay for Inhibitors of Bloom's syndrome helicase (BLM); RecQ-like DNA helicase BLM (Homo sapiens), P54132; recombinant BLM DNA unwinding, fluorescence dequenching; Potency, µM (titrated, usually from 56.1 µM), for inactives: top-dose activity change, negative = inhibition, most hits filed as inhibitors; actives 0.2% (n = 350,000);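 further: plate controls were vehicle for no effect and no enzyme for full effect; nearly all actives have a fitted effect of over 35% in size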
# TRb-SRC2 inh: qHTS for Inhibitors of the Interaction of Thyroid Hormone Receptor and Steroid Receptor Coregulator 2. Thyroid hormone receptor beta (Homo sapiens), P10828. TRbeta-SRC2 peptide binding, fluorescence polarization; receptor liganded with 1 µM T3. Potency, µM (top dose mostly 106 µM), for inactives: top-dose activity change, negative = inhibition, usual class: inhibitors. actives 0.065% (n = 280,000). AID 1469, 2008;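 further: plate controls were bound peptide for no effect and peptide without receptor for full effect; nearly all actives have a fitted effect of over 50% in size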
#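 Fluorescence polarization of 20 nM Texas Red SRC2 peptide with 0.6 uM human TRb ligand-binding domain, in Tris buffer with 1uM T3 and 5% DMSO. Incubated 5 hr ambient; normalized to unbound and bound controls.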
# APEX1 inh: qHTS Assay for Inhibitors of the Human Apurinic/apyrimidinic Endonuclease 1 (APE1); recombinant APE1, TAMRA/BHQ-2 abasic DNA cleavage fluorescence; actives 0.35% (n = 350,000); Potency, µM (series often up to 65.8 µM), for inactives: at the highest dose activity change, negative = inhibition, hits mostly inhibitors; AID 2517, 2012;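 further: plate controls were vehicle for no effect and reference inhibitor for full effect; nearly all actives have a fitted effect of over 55% in size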
#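 Compound pre-exposure to 0.75 nM APE1, 15 min at ambient temperature. Reaction initiated with 50 nM TAMRA/BHQ-2 THF substrate, read immediately in kinetic mode, 525 nm excitation, 598 nm emission.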
# RECQ1 inh: qHTS Assay for Inhibitors of RecQ-Like Dna Helicase 1 (RECQ1). ATP-dependent DNA helicase Q1 (Homo sapiens), P46063. RECQ1 DNA unwinding, red fluorescence kinetic read. Potency, µM (doses to about 57.3 µM), inactives show top-dose activity, negative = inhibition, actives largely listed as inhibitors. actives 0.54% (n = 240,000). AID 2549, 2010;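 further: plate controls were vehicle for no effect and no enzyme for full effect; nearly all actives have a fitted effect of over 30% in size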
#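 RECQ1T1 50 nM; forked duplex (20 bp + 30-nt ss tails) 200 nM, ATP 2 mM final; pH 8.0, 2 mM MgCl2, 2.5 ug/ml poly(dI-dC); 15 min compound preincubation; discontinuous kinetic read over 2 h at RT.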
# WRN helicase inh: qHTS for Inhibitors of WRN Helicase; Bifunctional 3'-5' exonuclease/ATP-dependent helicase WRN (Homo sapiens), Q14191; WRN helicase unwinding, fluorescent forked duplex, kinetic; Potency, µM (doses to about 114 µM), for the others: top-dose activity change, negative = inhibition, actives largely listed as inhibitors; actives 0.46% (n = 360,000); further: nearly all actives have a fitted effect of over 55% in size
# Target sequence (Q14191 whole entry, looked up): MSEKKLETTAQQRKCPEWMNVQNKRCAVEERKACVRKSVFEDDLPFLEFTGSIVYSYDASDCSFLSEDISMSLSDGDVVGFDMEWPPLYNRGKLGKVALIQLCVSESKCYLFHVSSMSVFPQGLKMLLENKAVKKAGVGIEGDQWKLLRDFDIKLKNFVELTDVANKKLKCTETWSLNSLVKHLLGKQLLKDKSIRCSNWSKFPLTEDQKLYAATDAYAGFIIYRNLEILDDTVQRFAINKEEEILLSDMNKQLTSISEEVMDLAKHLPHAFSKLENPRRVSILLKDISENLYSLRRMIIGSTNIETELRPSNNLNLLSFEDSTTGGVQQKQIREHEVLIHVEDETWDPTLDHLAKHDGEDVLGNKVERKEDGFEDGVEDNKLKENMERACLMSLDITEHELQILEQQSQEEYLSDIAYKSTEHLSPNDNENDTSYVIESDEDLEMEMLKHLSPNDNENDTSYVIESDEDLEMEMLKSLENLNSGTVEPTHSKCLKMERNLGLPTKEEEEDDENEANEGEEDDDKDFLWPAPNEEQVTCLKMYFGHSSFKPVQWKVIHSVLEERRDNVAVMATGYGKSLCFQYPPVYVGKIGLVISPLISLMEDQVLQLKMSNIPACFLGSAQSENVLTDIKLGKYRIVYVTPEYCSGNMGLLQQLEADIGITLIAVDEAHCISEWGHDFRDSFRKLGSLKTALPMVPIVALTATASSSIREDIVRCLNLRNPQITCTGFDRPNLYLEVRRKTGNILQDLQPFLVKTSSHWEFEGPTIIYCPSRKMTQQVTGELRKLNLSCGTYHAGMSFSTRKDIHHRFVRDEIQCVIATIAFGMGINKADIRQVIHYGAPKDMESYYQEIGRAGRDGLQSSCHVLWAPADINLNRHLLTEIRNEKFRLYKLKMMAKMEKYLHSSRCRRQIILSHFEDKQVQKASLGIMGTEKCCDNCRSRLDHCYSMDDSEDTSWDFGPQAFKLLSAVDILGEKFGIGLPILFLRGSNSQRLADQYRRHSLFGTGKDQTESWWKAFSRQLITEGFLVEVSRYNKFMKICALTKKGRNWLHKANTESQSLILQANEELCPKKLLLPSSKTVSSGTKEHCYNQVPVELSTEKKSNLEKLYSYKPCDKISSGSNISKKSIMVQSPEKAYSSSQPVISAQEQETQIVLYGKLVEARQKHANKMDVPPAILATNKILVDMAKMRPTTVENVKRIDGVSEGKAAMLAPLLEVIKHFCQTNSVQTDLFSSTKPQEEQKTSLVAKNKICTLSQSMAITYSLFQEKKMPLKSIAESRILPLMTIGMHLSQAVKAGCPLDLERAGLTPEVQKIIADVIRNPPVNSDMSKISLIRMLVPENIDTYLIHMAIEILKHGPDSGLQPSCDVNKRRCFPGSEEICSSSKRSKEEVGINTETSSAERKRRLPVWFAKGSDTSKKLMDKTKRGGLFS
#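 Fluorescence dequenching readout, ex 525 nm/em 598 nm, kinetic mode: forked duplex DNA (100 nM final) with adjacent fluorophore and quencher unwound by WRN (20 nM final) with 2 mM ATP. Compound preincubation 15 min, room temperature.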
# Numbers without * were called inactive; i = inactive; ? = inconclusive; . = no result shown; ! = not active in a repeat; [ ] = dose if it differs, or a comment. Unless noted, the call rests on the fitted dose curve; in most records, active means well fitted curve in the direction sought with a large enough effect; inconclusive means small, poorly fitted or top-dose-only effect, or another doubt; inactive means no such curve, though single readings can be large; an effect the other way counts as inactive or inconclusive. Unless noted, on the % scale 0 is the no-effect control and ±100 the full control effect; potency means the concentration at half of the fitted maximal effect.
SMILES,TexasRed fluor,BLM inh,TRb-SRC2 inh,APEX1 inh,RECQ1 inh,WRN helicase inh
CCC1CCCCN1CCCNC(=O)c1c(O)nc2c(C)cccn2c1=O (stereo unspecified),-30%,-7%,0%,-14%,.,-1%
CCCC(=Nc1ccc(N)cc1)C1=C(O)C(C(=O)OC)C(C)(C)CC1=O (stereo unspecified),45µM*[fluorescent],-14%,35µM*,?,-19%,-1%[57.1 µM]
NC(=O)c1ccc(N=C2C(=O)Nc3ccc([N+](=O)[O-])cc32)cc1,-10%,32µM*,-21%,-3%,i,4%
CCOC(=O)c1cc2c(=O)c3cc(C)ccc3oc2nc1C,.,-5%,.,28%,.,56µM*
Nc1[nH]c(C(=O)c2ccccc2)c(-c2ccccc2Br)c1C(=O)c1ccccc1,.,.,.,.,.,-5%
COc1ccc(Cc2nnc(Nc3ccccc3)s2)cc1Br,.,-4%,.,-24%,.,56µM*
CCC1=NN2C(=N)/C(=C/c3c(C)nn(-c4ccccc4)c3Cl)C(=O)N=C2S1,-2%,-13%,-3%,7%,-6%,-2%
Cc1ccc(NC(=O)CN2C(=O)S/C(=C\c3cc(Cl)c(OCC(=O)O)c(Cl)c3)C2=O)cc1,.,?,.,7.5µM*,.,-11%[11.6 µM]
CCOc1c(Cl)cc(Cl)cc1CNCCSc1nnnn1C,8.9µM*[quencher],-5%,-8%,.,.,.
COc1ccc(OC)c([C@@H]2Nc3ccc(C(=O)O)cc3[C@@H]3C=CC[C@@H]32)c1,0%,4%,5%,.,.,.
COc1cc2c(cc1O)CCN[C@@]21CS[C@H]2c3c(OC(C)=O)c(C)c4c(c3C(COC1=O)N1C2C2c3c(cc(C)c(OC)c3O)CC([C@@H]1O)N2C)OCO4 (stereo partly specified),.,10µM*,.,.,.,.
CCCCC1(C)NC(=S)N2N1C(=S)NC2(C)CCCC (stereo unspecified),-1%,1%,0%,-1%,-2%,56µM*
CCCCCc1ccc(-c2ccc(Br)cc2)nc1,-1%,-1%,-1%,.,.,.
CN(C)C(=O)c1ccc(-c2cc(Nc3ccccc3)ncn2)cc1,.,0%,.,-4%,-5%,.
O=C(CCS(=O)(=O)c1cccc2nonc12)Nc1c(F)cccc1F,-3%,0%,-4%,.,.,.
N[C@@H]1CCN(O)C1=O,2%,-11%,-7%,3.5µM*!,-2%,.
C=CC(=O)NCC1OCCc2ccccc21 (stereo unspecified),-1%,-2%,4%,0%,i,-8%[57.1 µM]
Fc1ccc(-c2cc(-c3ccc(F)cc3)c3c(n2)-c2cc(F)ccc2OC3)cc1,18µM*[quencher],1%,-3%,.,.,.
Cc1cc(C)n(-c2ccnc3cc(Cl)ccc23)n1,.,-2%,.,14%,.,8%
CN(C)/C=C1\C(=O)ON=C1c1ccccc1,-1%,2%,1%,-5%,-5%,2%
Cc1ccc(Cn2c(-n3nc(C)cc3C)nc3c2c(=O)[nH]c(=O)n3C)cc1,-1%,0%,-6%,-3%,-1%,7%
CCNc1ncc2nc(-c3cccs3)c(=O)n(CCC#N)c2n1,.,-12%,.,-5%,-10%,.
NCCCCCCCCCCC(=O)O,-4%[201 µM],.,-3%[201 µM],.,.,.
N#Cc1c(-c2cccc(C(F)(F)F)c2)no[n+]1[O-],.,.,.,-8%,.,.
CCOC(=O)N1CCN(C(=O)C2CCN(C(=O)c3ccccc3C)CC2)CC1,.,.,.,.,.,20µM*
SMILES,TexasRed fluor,BLM inh,TRb-SRC2 inh,APEX1 inh,RECQ1 inh,WRN helicase inh
Cc1ccc2c(c1)C1CC(C)(O2)N(c2cccc(C(=O)NC3CCN(Cc4ccccc4)CC3)c2)C(=O)N1 (stereo unspecified),.,1%,.,24µM*,.,1%
Cn1c(N=Nc2ccc(N3CCOCC3)cc2)[n+](C)c2ccccc21,-2%,0%,-7%,-6%,i,45µM*
COc1ccc(/C=C(\C#N)c2nc3ccc(C)cc3[nH]2)cc1Oc1ccc(C(F)(F)F)cc1[N+](=O)[O-],3%,-7%,-4%,-6%,9%,0%
CN(C)S(=O)(=O)c1cccc(NC(=S)Nc2cccc3cnccc23)c1,8%,13µM*,-10%,-5%,i,-35%
Cc1ccccc1Cc1ccc(Cl)nn1,0%,1%,-3%,3%,-3%,-2%
CCCCOC(=O)c1c(N)n(-c2ccc(OC)cc2OC)c2nc3ccccc3nc12,-2%,-2%,2%,.,.,.
CSc1nc(=S)cc(C)[nH]1,1%,5%,4%,8%,19%,40µM*
Cc1ccc2c(c1)-c1nc(-c3ccc(Cl)cc3)cc(-c3coc4ccccc4c3=O)c1CO2,10µM*[quencher],1%,0%,.,.,.
Cc1ccc2occ(/C=N/NC(N)=S)c(=O)c2c1,0.35µM*[quencher],5%,-13%,2%,-8%,4%
COc1ccccc1OCCNC(=O)c1ccco1,.,-1%,.,-6%,.,3%
O=C1COc2ccc(C(=O)COC(=O)/C=C/c3ccc(Br)o3)cc2N1,.,.,.,?,.,35µM*
Cc1ccccc1C(=O)N1CCC(C(=O)N2CCN(c3ncccn3)CC2)CC1,.,.,.,-9%,.,2%
C=CC(=O)OCCOCC(CC)(COCCOC(=O)C=C)COCCOC(=O)C=C,1%[201 µM],.,?,.,.,.
O=C(O)CN1C(=O)/C(=C\c2cc(Br)ccc2OCc2ccccc2Cl)SC1=S,.,?,.,-65%,.,56µM*
O=C1C=CC(=O)N1Cc1ccncc1,.,.,.,.,.,-9%
OCCC1CN(Cc2cc(F)ccc2-n2cccn2)CCN1C1CCCC1 (stereo unspecified),3%,1%,4%,-4%,-1%,1%
